# MITF TRPM1 inh: MITF TRPM1 promoter inhibition in SK-MEL-5 cells; AID 488899; SK-MEL-5 TRPM1 promoter luciferase, 24 h; inhibition, % at 12.5 µM; 0.83% of 330,000 active;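 active means mean inhibition across replicates of 60% or more, whatever share of single replicates reaches that level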
# Shn3 3UTR inh: reduces Shn3 3'UTR luciferase signal in osteoblasts; Clone20 osteoblast Shn3 3'UTR firefly luciferase, 24 h; inhibition, % at 12.5 µM; 0.52% of 360,000 active;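 active means mean inhibition of at least 75% with every replicate also reaching 75%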;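 further: 0% = median of neutral control wells and 100% = pilot-screen positive control compound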
# CF NFkB block: blocks PAF-induced NF-kB reporter in cystic fibrosis cells. KKLEB NF-kB-GFP reporter, GFP fluorescence overnight. inhibition, % at 5 µM. 0.86% of 360,000 active. AID 588850;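 active means at least 50% inhibition at 5 µM, scaled per plate between neutral and stimulator controls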;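 further: PAF is a Pseudomonas aeruginosa culture filtrate used as stimulus; plate controls were PAF-stimulated DMSO wells for no effect and unstimulated DMSO wells for full effect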
# Peg3 prom inh: Peg3 promoter activity inhibition. HeLa PEG-Prom luciferase reporter, luminescence, overnight. inhibition, % at 20 µM. 1.7% of 360,000 active;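 active means inhibition of at least 50% at 20 µM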
# HIF-2a block: blocks HIF-2a reporter activity; 786-0 RCC cells HIF-2a reporter, luciferase luminescence, overnight; inhibition, % at 18.8 µM; 0.72% of 360,000 active; AID 624352;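 active means inhibition of the luminescence signal of 40% or more relative to plate controls, in a single-dose primary screen at 18.75 µM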
# KKLEB tox: counter-screen for CF NF-kB inhibitors: cytotoxicity; KKLEB CF airway cells viability, ATPlite luminescence, overnight; stronger effect = lower value; cells stimulated with P. aeruginosa culture filtrate; activity change (cytotoxicity), % at 5 µM; 0.36% of 360,000 active;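 active means corrected activity change at or below -50% at 5 µM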
# * = called active by the depositor; nt = not tested or not shown; ! = a repeat was not active. Sampled rows, rich in hits. Any-hit rate of the full collection: about 2.8%.
SMILES,MITF TRPM1 inh,Shn3 3UTR inh,CF NFkB block,Peg3 prom inh,HIF-2a block,KKLEB tox
COc1ccc(C[C@H]2CN3C(=NC[C@H]3Cc3ccccc3)N2CCNC(=O)CCC2CCCCC2)cc1,35,27,22,90*,-6,-16
CCN(CC)CCNc1c(C)cc(CO)c(Cl)c1C,nt,5,13,72*,20,-7
CC(=O)Nc1ccc2[nH]c3ccccc3c2c1,-30,-9,-6,-52,-112,2
CCN(CC)CCOc1ccc(/C(=C(\Cl)c2ccccc2)c2ccccc2)cc1,-6,-38,39,81*,10,32
O=C(NCCN1CCOCC1)c1cccc(S(=O)(=O)NCc2ccccc2)c1,-7,-5,-1,-3,15,5
CCOC(=O)c1c2c(n(Cc3ccccc3)c1C)C(=O)C(=O)c1ccccc1-2,nt,89*,61*,93*,89*,-75*
c1csc(C(c2nnnn2C2CCCCC2)N2CCCC3(CCCCC3)C2)c1 (stereo not drawn),-9,36,14,11,14,-6
COc1ccc(-c2noc(CCC(=O)O)n2)cc1,-7,-2,14,8,24,14
COc1ccc(-n2c(CCC(=O)O)ccc2-c2ccc(F)cc2)c(OC)c1,6,14,2,3,7,10
Cc1ccc(C(=O)N/C(=C\c2ccc3c(c2)OCO3)C(=O)Nc2ccc(C(=O)O)cc2)cc1,-15,-22,-14,1,-29,16
CCN1CCc2c(sc(NC(=O)c3ccc(S(=O)(=O)N4CCCC4)cc3)c2C(=O)NC)C1,74*,8,4,65*,29,-3
Cc1ccc2nc3cc([N+](=O)[O-])cc([N+](=O)[O-])c3cc2c1,63*,61,68*,75*,-130,-39
Cc1ccc(CN2CCC(C(=O)c3ccc(F)cc3)CC2)cc1,nt,8,-10,15,10,2
CC(C)Cn1c(N)c(C(=O)COC(=O)CC23CC4CC(CC(C4)C2)C3)c(=O)n(C)c1=O,42,87*,-4,22,17,-4
O=C(NNC(=O)C1CC=CCC1)c1ccccc1Cl (stereo not drawn),-11,-23,6,-47,-42,-2
COc1cc(/C=C/C(=O)c2cccc([N+](=O)[O-])c2)cc(OC)c1OC,6,46,24,105*,38,-3
O=C(CCN1C(=O)/C(=C\c2ccccc2F)SC1=S)N1CCCCC1,-21,30,96*,104*,8,0
COc1ccc(Br)cc1CSC(=N)N,4,12,4,-2,9,10
CCCc1ccc(-c2cc(C(=O)NN3CCOCC3)c3ccccc3n2)cc1,-60,-25,-50,-153,-152,-30
O=C(O)CSc1cc(NS(=O)(=O)c2ccc(Br)cc2)c2ccccc2c1O,48,-5,91*,45,5,-31
CC[N+]1(C)CCC(O)(c2ccc(OC)cc2)C(C(=O)c2ccc(OC)cc2)C1 (stereo not drawn),-3,22,50*,103*,14,-20
COc1ccc(C(C)NCCC(c2ccc(OC(C)C)cc2)c2ccccc2OC)cc1 (stereo not drawn),92*,69,-2,104*,27,0
Cc1nc(-c2ccc(Br)cc2)ccc1C(=O)O,7,5,10,25,2,-12
COc1ccccc1NC(=O)c1cnc(SCC(=O)NCC2CCCO2)n(C)c1=O (stereo not drawn),68*,-7,-7,0,2,-3
COc1ccc(/C=C/C(=O)NCCSCc2ccco2)cc1OC,4,2,5,1,7,0
SMILES,MITF TRPM1 inh,Shn3 3UTR inh,CF NFkB block,Peg3 prom inh,HIF-2a block,KKLEB tox
COc1ccc(NCc2nnc(SCC(=O)Nc3nc(-c4ccccc4)cs3)n2-c2ccccc2)cc1,14,16,-6,83*,11,-12
N#Cc1cc[n+](CC(=O)c2ccc(NC(=O)c3ccccc3)cc2)cc1,-8,nt,-8,-7,-33,-1
CN(C)S(=O)(=O)c1ccc(SCC(=O)Nc2cccc(S(=O)(=O)N3CCCC3)c2)nc1,17,5,-12,11,3,7
CC1=C(/C=C/C(C)=C/C=C/C(C)=C/C(=O)Nc2ccc(O)cc2)C(C)(C)CCC1,-3,58,4,61*!,11,-9
O=c1cc(-c2ccccc2)[nH]n1-c1ccc([N+](=O)[O-])cc1,3,21,59*,-72,-156,-55*
CN(C)S(=O)(=O)c1cccc(C(=O)OCC(=O)Nc2sccc2C#N)c1,-12,8,3,-20,-29,-4
COc1ccccc1CN(C)C(=O)c1ccc(S(=O)(=O)Nc2c(C)n(C)n(-c3ccccc3)c2=O)cc1,6,-6,-4,17,6,0
CSc1nc(-c2ccc(C)cc2)nc(C(Cl)Cl)n1,77*,7,6,102*,2,-19
CCN(CC)CCOC(=O)c1ccc(NC(=O)CCCN2C(=O)S/C(=C/c3ccc(OC)cc3)C2=S)cc1,24,41,29,108*,79*,-1
CSCCC(C(=O)NCc1ccccc1)n1c(-c2ccc3c(c2)CCO3)nc2ccccc21 (stereo not drawn),nt,nt,nt,nt,-35,nt
Cc1c(NC(=O)C(C)OC(=O)COc2ccc(C#N)cc2)c(=O)n(-c2ccccc2)n1C (stereo not drawn),1,-4,-6,3,13,4
O=[N+]([O-])c1ccc(-c2cnc(SC(c3ccccc3)c3ccccc3)[nH]2)cc1,0,47,-24,53*,9,2
COc1ccc(CCNC(=O)CSc2nc(=O)n3cc(C)ccc3n2)cc1OC,4,2,12,2,3,1
O=C(COC(=O)c1sc2ccccc2c1Cl)NCC1CCCCC1,2,-5,-16,59*,8,9
Cc1ccc(NC(=O)C2=COCCO2)cc1S(=O)(=O)N1CCOCC1,4,-8,-6,2,4,21
COc1ccc(-c2csc3ncnc(Cl)c23)cc1,0,-16,29,3,12,-13
CCOC(=O)c1sc(NC(=O)c2ccc(CC)s2)nc1C,-34,-60,0,-264,-201,9
Cc1ccccc1-n1c(SCC(=O)c2cc(C)n(C)c2C)nnc1-c1ccncc1,-1,13,4,2,12,2
C=CC[n+]1c(-c2ccc(C)cc2)csc1Nc1ccc(NC(C)=O)cc1,81*,80,-13,20,90*,2
CC1CC(=O)Nc2ccccc2N1S(=O)(=O)c1cccc(Cl)c1 (stereo not drawn),16,-18,-10,-2,2,11
CCc1ccn2cc(-c3cc(-c4ccccc4)no3)nc2c1,78*,30,-27,73*,64*,-52*
